Assays:
Test in all cases: log2 ratio of Biotin-Ahx-Ub-VS probe labelling (fragment/DMSO); higher = less target engagement (more negative = stronger competition), active = hit call of the paper (q ≤ 0.05, log2 ratio ≤ -1)
Conditions in all cases: compound concentration: 200 uM; treatment time: 3 h
[1] = biological target: T1, USP19 (UniProt O94966)
T1 sequence (whole entry): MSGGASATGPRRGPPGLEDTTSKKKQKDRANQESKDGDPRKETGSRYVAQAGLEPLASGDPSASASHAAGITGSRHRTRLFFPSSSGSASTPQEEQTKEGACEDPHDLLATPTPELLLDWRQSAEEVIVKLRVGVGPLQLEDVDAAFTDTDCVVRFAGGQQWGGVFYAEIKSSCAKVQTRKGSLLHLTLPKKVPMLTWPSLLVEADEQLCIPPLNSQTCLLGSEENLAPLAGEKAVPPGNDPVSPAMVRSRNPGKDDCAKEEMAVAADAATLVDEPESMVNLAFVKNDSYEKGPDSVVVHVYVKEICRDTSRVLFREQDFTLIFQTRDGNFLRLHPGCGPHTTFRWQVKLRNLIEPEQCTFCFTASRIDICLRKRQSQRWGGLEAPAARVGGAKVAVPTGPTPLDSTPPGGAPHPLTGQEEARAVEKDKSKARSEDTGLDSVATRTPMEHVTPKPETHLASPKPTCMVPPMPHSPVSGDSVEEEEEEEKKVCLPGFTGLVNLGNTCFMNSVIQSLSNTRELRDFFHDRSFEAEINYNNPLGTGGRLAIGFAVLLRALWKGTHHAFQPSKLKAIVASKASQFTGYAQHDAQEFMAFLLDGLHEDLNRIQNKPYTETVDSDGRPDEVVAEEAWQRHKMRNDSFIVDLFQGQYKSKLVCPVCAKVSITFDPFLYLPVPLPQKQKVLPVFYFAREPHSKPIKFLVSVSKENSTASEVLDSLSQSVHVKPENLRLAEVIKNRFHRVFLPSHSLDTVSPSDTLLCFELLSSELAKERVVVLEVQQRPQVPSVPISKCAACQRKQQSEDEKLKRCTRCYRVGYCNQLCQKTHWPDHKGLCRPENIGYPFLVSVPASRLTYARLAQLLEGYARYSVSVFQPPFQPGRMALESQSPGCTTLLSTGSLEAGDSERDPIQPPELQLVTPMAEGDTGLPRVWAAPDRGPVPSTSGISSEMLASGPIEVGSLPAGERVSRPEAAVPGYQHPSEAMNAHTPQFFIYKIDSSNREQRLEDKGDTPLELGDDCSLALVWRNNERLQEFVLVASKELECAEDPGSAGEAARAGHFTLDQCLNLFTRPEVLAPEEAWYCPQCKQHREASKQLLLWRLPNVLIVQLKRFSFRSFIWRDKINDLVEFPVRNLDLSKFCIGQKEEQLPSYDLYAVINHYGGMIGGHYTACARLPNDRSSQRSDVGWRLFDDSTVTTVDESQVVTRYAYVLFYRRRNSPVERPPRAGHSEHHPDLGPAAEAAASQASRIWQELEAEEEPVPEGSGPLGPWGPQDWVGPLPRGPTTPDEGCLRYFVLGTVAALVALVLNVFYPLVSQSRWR
Outline: (§1)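 Each value is an average log2 ratio of fragment to vehicle, tested by unpaired t-test. The underlying Spectronaut label-free quantities were global-median-normalised, and only proteins with ≥2 unique peptides were included. Triplicate HEK293T lysate samples (495 µg) were exposed to fragment at 200 µM or vehicle for 3 h, then to Biotin-Ahx-Ub-VS at 0.5 µM final for 1 h, before NeutrAvidin enrichment of labelled DUBs, LysC and trypsin digestion, and diaPASEF LC-MS/MS.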

[2] = biological target: T2, USP22 (UniProt Q9UPT9)
T2 sequence (whole entry): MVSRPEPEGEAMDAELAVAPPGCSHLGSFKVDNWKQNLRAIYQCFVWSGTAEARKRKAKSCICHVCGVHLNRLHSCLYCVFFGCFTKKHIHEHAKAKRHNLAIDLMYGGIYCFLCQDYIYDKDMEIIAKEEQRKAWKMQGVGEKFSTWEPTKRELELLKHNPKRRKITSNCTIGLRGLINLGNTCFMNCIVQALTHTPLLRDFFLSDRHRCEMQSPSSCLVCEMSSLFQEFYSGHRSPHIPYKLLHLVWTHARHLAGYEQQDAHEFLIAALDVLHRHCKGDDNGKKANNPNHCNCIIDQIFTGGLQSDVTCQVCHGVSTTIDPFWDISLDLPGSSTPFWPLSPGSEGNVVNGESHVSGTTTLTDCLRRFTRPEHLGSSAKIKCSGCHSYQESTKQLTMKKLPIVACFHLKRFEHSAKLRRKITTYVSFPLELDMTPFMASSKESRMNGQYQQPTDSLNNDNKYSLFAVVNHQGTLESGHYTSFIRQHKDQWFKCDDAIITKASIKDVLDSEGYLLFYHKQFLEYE
Outline: as §1

[3] = biological target: USP24 (UniProt Q9UPU5)
Outline: as §1

[4] = biological target: T3, USP25 (UniProt Q9UHP3)
T3 sequence (whole entry): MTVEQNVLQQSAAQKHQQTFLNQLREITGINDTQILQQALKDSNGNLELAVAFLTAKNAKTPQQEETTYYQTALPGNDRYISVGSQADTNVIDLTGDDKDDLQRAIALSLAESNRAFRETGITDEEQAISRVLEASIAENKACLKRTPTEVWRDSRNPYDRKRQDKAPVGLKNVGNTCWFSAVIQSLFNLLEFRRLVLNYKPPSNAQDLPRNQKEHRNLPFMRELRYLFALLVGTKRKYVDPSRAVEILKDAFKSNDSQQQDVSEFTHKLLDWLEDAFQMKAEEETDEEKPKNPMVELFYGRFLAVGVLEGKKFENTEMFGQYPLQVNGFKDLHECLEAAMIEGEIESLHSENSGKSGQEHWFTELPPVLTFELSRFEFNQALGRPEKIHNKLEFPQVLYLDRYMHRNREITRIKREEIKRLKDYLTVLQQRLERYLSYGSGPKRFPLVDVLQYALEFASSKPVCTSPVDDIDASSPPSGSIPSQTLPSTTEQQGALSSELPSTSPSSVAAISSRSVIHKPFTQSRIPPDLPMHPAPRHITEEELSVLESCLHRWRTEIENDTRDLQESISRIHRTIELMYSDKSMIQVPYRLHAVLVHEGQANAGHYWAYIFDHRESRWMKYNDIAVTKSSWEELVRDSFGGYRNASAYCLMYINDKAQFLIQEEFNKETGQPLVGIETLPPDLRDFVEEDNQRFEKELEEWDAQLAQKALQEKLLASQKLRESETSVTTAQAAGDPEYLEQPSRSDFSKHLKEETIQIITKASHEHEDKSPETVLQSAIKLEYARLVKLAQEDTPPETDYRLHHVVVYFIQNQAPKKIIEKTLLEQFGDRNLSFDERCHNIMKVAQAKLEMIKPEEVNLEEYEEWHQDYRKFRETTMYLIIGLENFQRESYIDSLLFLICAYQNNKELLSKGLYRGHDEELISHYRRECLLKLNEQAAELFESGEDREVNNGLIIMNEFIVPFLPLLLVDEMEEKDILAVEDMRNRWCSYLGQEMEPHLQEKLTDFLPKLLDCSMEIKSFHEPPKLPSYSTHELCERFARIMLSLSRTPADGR
Outline: as §1

[5] = biological target: T4, USP28 (UniProt Q96RU2)
T4 sequence (whole entry): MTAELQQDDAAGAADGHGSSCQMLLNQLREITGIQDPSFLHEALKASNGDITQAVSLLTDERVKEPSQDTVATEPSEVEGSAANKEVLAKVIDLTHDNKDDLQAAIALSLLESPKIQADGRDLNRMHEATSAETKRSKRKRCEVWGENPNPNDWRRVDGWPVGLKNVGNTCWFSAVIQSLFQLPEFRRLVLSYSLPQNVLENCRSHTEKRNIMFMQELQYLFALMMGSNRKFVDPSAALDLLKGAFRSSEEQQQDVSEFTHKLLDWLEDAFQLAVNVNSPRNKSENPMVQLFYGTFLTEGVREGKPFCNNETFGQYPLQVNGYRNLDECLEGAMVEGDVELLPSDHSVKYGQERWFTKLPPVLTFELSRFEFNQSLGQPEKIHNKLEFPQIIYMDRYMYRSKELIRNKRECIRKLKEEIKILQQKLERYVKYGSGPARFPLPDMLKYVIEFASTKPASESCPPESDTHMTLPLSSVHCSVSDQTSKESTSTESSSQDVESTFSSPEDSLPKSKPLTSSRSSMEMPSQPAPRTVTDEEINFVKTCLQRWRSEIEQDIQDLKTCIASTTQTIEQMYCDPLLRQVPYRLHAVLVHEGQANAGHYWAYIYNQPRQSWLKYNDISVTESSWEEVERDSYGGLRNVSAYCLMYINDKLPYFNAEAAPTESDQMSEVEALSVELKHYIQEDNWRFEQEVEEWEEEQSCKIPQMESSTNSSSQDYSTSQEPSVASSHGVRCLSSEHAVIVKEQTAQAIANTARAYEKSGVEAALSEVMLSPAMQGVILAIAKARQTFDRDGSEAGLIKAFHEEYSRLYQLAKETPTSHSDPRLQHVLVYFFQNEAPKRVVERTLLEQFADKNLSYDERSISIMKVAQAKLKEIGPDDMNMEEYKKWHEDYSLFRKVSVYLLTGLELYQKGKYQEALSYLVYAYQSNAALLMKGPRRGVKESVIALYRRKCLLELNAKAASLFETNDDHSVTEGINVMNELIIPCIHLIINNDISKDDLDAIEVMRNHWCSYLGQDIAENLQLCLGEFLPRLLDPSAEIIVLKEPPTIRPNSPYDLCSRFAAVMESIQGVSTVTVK
Outline: as §1

Measured: log2 ratio of Biotin-Ahx-Ub-VS probe labelling

USP24, sequence (Q9UPU5 whole entry): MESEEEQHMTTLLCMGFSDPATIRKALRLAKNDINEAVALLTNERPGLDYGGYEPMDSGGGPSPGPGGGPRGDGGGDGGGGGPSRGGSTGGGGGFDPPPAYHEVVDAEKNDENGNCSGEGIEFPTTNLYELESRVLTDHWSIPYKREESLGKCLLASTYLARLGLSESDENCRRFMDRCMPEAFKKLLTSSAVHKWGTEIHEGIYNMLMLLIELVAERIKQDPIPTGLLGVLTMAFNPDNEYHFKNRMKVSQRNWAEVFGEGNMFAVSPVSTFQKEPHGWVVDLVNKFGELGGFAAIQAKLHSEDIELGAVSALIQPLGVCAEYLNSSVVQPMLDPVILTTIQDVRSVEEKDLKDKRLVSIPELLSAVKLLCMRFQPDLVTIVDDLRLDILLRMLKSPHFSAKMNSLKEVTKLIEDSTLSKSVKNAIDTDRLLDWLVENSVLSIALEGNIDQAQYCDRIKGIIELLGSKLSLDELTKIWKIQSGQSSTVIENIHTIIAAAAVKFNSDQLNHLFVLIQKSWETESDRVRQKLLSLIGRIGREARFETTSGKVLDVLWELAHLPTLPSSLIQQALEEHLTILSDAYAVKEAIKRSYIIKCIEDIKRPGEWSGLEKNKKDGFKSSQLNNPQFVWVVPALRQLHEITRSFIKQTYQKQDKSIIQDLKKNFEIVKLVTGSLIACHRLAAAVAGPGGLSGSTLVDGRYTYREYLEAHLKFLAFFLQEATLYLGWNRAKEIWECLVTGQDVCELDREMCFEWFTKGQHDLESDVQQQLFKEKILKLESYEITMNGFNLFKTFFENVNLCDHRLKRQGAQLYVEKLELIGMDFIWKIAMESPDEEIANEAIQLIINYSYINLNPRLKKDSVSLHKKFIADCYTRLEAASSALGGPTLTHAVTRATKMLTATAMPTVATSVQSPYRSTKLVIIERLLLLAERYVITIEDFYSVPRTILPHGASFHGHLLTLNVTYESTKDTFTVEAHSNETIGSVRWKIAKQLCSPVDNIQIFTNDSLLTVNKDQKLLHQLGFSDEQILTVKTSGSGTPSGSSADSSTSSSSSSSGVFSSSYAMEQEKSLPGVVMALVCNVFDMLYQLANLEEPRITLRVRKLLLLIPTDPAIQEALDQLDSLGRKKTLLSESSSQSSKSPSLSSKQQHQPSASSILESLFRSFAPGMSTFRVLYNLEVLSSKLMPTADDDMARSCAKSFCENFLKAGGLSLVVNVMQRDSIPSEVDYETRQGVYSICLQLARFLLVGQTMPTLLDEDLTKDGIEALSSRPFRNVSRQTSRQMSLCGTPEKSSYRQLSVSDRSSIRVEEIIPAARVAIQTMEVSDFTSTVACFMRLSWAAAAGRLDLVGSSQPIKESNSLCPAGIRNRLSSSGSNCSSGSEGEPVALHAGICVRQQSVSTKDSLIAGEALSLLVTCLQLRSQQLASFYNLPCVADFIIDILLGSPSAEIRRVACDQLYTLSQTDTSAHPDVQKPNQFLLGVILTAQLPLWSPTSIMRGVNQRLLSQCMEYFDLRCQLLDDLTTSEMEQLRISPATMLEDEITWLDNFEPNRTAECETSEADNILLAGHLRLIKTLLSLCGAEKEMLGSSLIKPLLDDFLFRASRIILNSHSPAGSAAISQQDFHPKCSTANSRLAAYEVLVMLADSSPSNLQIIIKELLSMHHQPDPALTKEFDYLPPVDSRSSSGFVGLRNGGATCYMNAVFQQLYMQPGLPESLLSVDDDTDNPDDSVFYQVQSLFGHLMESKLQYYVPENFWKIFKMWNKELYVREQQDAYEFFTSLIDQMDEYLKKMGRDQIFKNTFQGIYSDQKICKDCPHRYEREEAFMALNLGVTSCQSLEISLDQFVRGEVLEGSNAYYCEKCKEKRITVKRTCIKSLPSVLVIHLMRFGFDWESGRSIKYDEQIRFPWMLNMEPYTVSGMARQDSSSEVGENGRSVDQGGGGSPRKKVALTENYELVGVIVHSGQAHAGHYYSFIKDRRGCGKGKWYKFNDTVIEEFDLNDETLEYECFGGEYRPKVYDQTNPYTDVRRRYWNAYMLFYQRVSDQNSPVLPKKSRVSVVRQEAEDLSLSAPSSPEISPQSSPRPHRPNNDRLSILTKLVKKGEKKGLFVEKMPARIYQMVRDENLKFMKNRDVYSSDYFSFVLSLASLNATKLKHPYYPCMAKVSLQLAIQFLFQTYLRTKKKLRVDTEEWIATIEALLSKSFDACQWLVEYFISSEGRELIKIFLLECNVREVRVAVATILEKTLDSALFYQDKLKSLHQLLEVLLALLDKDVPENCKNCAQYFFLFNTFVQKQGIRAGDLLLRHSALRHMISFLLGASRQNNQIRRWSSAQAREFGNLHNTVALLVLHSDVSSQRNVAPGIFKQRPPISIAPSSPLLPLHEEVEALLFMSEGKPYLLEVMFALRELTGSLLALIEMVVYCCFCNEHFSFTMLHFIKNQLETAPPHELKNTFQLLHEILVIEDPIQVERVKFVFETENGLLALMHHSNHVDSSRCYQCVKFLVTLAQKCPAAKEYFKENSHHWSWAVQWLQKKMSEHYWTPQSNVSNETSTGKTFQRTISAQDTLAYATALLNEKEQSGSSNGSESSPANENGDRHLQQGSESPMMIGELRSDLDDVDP

O=C(CCl)N1CCOC2(CCC2)CC1
inactive: [1] -0.704 | [2] -0.382 | [3] -0.23 | [4] -0.448 | [5] -0.346
